In the library only some 2% were active in any assay of this set; here they are far more common.
ASM inhibitor = inhibitors of human secretory acid sphingomyelinase | AID 504937 | hit rate 0.006% among 340,000 | Potency, µM (highest dose often 57.5 µM), actives largely listed as inhibitors | placental ASM, HMU-PC fluorogenic substrate, 60 min | P17405
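Fluorogenic HMU-PC substrate (9 uM final) is turned over by placental ASM in 60 min at 37 C after a 10 min compound preincubation. Reaction ended by alkaline stop (pH 10), with fluorescence read at 386/447 nm.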
Abeta yeast res = restores growth of yeast expressing A-beta42 peptide | yeast expressing A-beta42, growth rescue, OD600, 48 h; response scale: 0% DMSO, 100% iron-clioquinol control | Potency, µM (doses to about 46.1 µM), hits mostly activators | hit rate 0.063% among 410,000; further: nearly all actives have a fitted effect of over 55% in size
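Growth rescue measured by 600 nm absorbance after 48 h yeast culture at 30 C with compound. Values normalized between DMSO and an equimolar ferric chloride plus clioquinol control.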
aSyn yeast inh = rescues yeast growth from alpha-synuclein toxicity; hit rate 0.14% among 370,000; Yeast expressing alpha-synuclein, growth rescue, BacTiter-Glo, 24 h; AID 652106; Potency, µM (top dose mostly 46.1 µM), actives largely listed as activators; further: nearly all actives have a fitted effect of over 65% in size
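Readout is rescue of growth in alpha-synuclein-expressing yeast, so inhibitors of toxicity appear as activators. Growth after 24 hr at 30 deg C in galactose medium is quantified by luminescence.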
TDP43 rescue = inhibitors of TDP-43 toxicity in yeast. TDP-43 expressing yeast growth rescue, BacTiter-Glo, 24 h. Potency, µM (series often up to 46.1 µM), hits mostly activators. hit rate 1.8% among 410,000. AID 652104; further: nearly all actives have a fitted effect of over 50% in size
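Galactose-induced TDP-43 yeast, OD600=0.02, compound pinned; 24 hr, 30 deg C; BacTiter-Glo luminescence for growth. Inhibitors of TDP-43 toxicity read as activators.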
Rango release inh = inhibition of RanGTP-driven Rango-importin beta dissociation; Biochemical FRET Rango-importin beta, RanGTP-induced dissociation; hit rate 0.071% among 340,000; Potency, µM (doses to about 46.1 µM); AID 540253; O95149+P62826; calls by dose curve; further: nearly all actives have a fitted effect of over 45% in size
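Two FRET readings bracket the reaction: one 5 min after compound meets Rango–importin beta, another 45 min after RanGTP-RCC1 (0.6 uM Ran, 0.2 uM RCC1, 2 mM GTP) is added. Only the second defines inhibition.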
Rango complex inh = prevents formation of the Rango-importin beta complex | Q14974 | Rango CFP/YFP FRET sensor + importin beta, 45 min | Potency, µM (doses to about 92.2 µM) | hit rate 0.031% among 340,000 | AID 540263; calls by dose curve; further: nearly all actives have a fitted effect of over 15% in size
Target sequence (Q14974 whole entry, looked up): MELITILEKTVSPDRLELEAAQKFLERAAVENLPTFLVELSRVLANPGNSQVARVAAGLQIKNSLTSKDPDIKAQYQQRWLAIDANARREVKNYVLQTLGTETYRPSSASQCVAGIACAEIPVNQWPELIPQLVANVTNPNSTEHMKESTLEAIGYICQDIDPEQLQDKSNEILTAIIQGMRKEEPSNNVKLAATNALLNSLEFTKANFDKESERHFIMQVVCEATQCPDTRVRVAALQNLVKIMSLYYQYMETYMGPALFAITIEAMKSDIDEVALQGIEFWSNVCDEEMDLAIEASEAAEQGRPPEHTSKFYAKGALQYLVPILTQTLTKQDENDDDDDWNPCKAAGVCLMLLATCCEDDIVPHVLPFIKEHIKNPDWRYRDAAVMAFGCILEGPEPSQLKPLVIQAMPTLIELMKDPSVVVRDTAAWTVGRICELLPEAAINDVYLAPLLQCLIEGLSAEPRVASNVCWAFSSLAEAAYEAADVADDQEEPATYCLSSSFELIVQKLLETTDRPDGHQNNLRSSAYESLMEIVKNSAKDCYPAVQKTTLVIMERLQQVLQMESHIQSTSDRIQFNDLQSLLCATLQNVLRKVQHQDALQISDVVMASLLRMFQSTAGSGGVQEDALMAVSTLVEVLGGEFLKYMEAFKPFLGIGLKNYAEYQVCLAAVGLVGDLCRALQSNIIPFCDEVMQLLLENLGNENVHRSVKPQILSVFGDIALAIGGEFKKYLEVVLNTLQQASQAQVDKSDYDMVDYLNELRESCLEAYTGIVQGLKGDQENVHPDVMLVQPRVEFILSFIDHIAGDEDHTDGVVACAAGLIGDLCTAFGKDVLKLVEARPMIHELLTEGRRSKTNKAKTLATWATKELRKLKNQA
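Inhibition scored from the CFP 486 nm/YFP 530 nm FRET ratio 45 min after adding 0.125 microM importin beta to 50 nM Rango biosensor preincubated 5 min with compound (room temperature, PBS with DTT, Tween-20, BSA). No-importin wells as positive control.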
Numbers stand for hits; n = inactive; u = inconclusive; x = no result given; [ ] = dose if it differs, or a comment. Unless noted, the call rests on the fitted dose curve; in most records, active means well fitted curve in the direction sought with a large enough effect; inconclusive means small, poorly fitted or top-dose-only effect, or another doubt; inactive means no such curve, though single readings can be large; an effect the other way counts as inactive or inconclusive.

SMILES | ASM inhibitor | Abeta yeast res | aSyn yeast inh | TDP43 rescue | Rango release inh | Rango complex inh
O=S(=O)(NCCc1cn2ccsc2n1)c1ccc(Cl)cc1 | x | n | x | n | x | x
Cc1ccc(N2CC(NC(=O)c3ccco3)CC2=O)cc1 (stereo not given) | x | n | x | n | x | x
COc1ccc(-c2nc3sc(CCNC(=O)c4ccc(C(C)(C)C)cc4)c(C)n3n2)cc1 | x | n | x | n | x | x
CCCCN(CCCC)S(=O)(=O)c1ccc(C(=O)Nc2nnc(COC)o2)cc1 | n | n | u | 12.6µM | n | n
CCc1ccc(C(=O)NC2=NC(c3ccccc3F)CC(=O)N2)cc1 (stereo not given) | x | n | x | n | x | x
COc1ccc(/C=C2\C=Cc3ccccc32)cc1 | x | x | n | x | x | x
CC(C)(C)c1csc(NC(=O)c2cccnc2)n1 | n | n | n | n | n | n
NS(=O)(=O)c1ccc(NC(=O)c2ccc(CSc3ccccc3)o2)cc1 | x | n | n | n | n | n
Nc1ccc(C(=O)N/N=C/c2cccc(Oc3ccccc3)c2)cc1 | n | n | n | 12.6µM | n | n
Cc1ccc(C(=O)Nc2ccccc2Oc2ccccc2)cc1[N+](=O)[O-] | n | u | n | n | n | n
COc1cccc(-c2nc(SCC(=O)NC3CCCC3)c(-c3ccccc3)[nH]2)c1 | x | n | x | n | x | x
CCOC(=O)Nc1ccc(C(=O)/C=C/c2ccccc2)cc1 | n | n | n | 14µM | n | n
Cc1ccc(N=Nc2ccc(O)c3ncccc23)cc1C | n | n | u | 28µM | n | n
COc1ccc(N2CCN(C(=O)CCc3c(C)nc4c(-c5ccccc5)c(C)nn4c3C)CC2)cc1 | x | n | x | 22.4µM | x | x
c1coc(-c2nnc3sc(C4CCCCC4)nn23)c1 | n | n | n | 18µM | n | n
CCOC(=O)Nc1ccc(Oc2ccccc2)cc1 | n | n | n | 11µM | n | n
O=C(CN1CCN(c2nc(-c3ccccc3)cs2)CC1)NNC(=O)c1ccc(Br)cc1 | n | n | n | n | n | n
O=C(O)c1cncc(C#CCC2CCCCC2)c1 | n | n | n | 14.1µM | n | n
COc1ccccc1-c1cc(C(=O)N2CCN(c3ccccc3)CC2)no1 | n | n | n | 18µM | n | n
COc1ccc(CCNC(=O)Cn2c(=O)n(-c3cc(F)ccc3F)c(=O)c3sccc32)cc1OC | n | n | n | n | n | n
O=C(OCCOCCOC(=O)Oc1ccccc1)Oc1ccccc1 | n | n | n | 14µM | n | n
Brc1ccc(C2C=Cc3ccccc32)cc1 (stereo not given) | x | x | n | x | x | x
CCn1c(/C=C/c2ccc(F)cc2)nc2ccccc2c1=O | n | n | n | 22µM | n | n
Cc1ccc(-c2nc3ccc(Br)cn3c2Cc2cccc(Cl)c2)cc1 | x | n | n | 28µM | x | x
O=[N+]([O-])c1ccc(Cn2cc(-c3cccc(C(F)(F)F)c3)nn2)cc1 | n | n | n | 15.8µM | n | n
SMILES | ASM inhibitor | Abeta yeast res | aSyn yeast inh | TDP43 rescue | Rango release inh | Rango complex inh
Clc1ccc(-c2csc(N/N=C/c3ccco3)n2)cc1 | n | n | n | 6.31µM | n | n
CSc1ccccc1NC(=O)CCS(=O)(=O)c1nc(-c2ccc3c(c2)OCO3)cc(C(F)(F)F)n1 | x | n | n | 11.2µM | x | x
Cc1nn2c(-c3ccccc3)nnc2c2ccccc12 | n | n | u | 18µM | n | n
Cc1ccc2cc(C)c3nnc(SCC(=O)c4cccs4)n3c2c1C | n | n | n | u | n | n
Cc1cc(SCc2cc(=O)n3ccsc3n2)nc2ccccc12 | n | n | n | 11.2µM | n | n
COc1ccccc1-c1cc(C(F)(F)F)nc(S(=O)(=O)CCCC(=O)NC(C)C)n1 | n | n | n | n | n | n
CCC(C)(C)n1nnnc1C(c1ccc(O)c(OC)c1)N1CCN(c2nc3ccccc3s2)CC1 (stereo not given) | n | n | n | 20µM | n | n
O=C(COc1ccccc1Cl)NC(=S)N1CCc2ccccc21 | n | u | n | 18µM | n | n
COc1cccc(NC=C2C(=O)OC3(CCCCC3)OC2=O)c1 | n | n | n | 25.1µM | n | n
CCN(CC)/[N+]([O-])=N/OCOC(=O)C(C)c1ccc2cc(OC(C)=O)ccc2c1 (stereo not given) | x | x | n | x | x | x
CN(C)S(=O)(=O)Oc1cccc(C(=O)Nc2ccccc2Cl)c1 | n | n | n | 14µM | n | n
O=C(NC(=S)Nc1ccccc1N1CCCC1)c1ccc(F)cc1 | n | n | n | 25µM | n | n
COc1ccc(NC(=O)N2CCN(c3nc(-c4cccc(OC)c4)cs3)CC2)cc1 | n | n | n | u | n | u
CN(C)c1ccc(-c2nc3ccccn3c2Nc2ccc3c(c2)OCCO3)cc1 | x | n | x | n | x | x
Cc1noc(C)c1C(=O)Nc1nc(-c2cccs2)cs1 | n | n | n | u | n | n
CN(C)c1ccc(/C=C/c2ccc3cc(N)ccc3n2)cc1 | x | x | n | x | x | x
COc1ccc(Cc2c(-c3ccc(F)cc3)nc3c4ccccc4ccn23)c(C)c1 | x | n | n | u | x | x
COc1cccc(-c2cc3c(c4c2ccn4C)C2CCC3C2)c1 (stereo not given) | x | n | n | u | x | x
COc1ccc2ccccc2c1/C=N/Nc1ccc(Cl)c(C(=O)O)c1 | n | n | n | n | u | u
COc1ccc(Nc2ncc(C(=O)N3CCN(c4ccc(F)cc4)CC3)c3ccccc23)cc1 | n | n | n | n | n | u
Cc1ccccc1C(=O)NC(=S)Nc1ccccc1N1CCCC1 | n | u | n | u | n | n
COc1cccc(-c2csc(N3CCN(C(=O)Nc4ccc(Cl)cc4)CC3)n2)c1 | n | n | n | 11.2µM | n | n
COCCCNC(=S)N1CCN(c2nc(-c3ccccc3)cs2)CC1 | n | u | n | 35.5µM | n | n
O=C(Nc1ccccc1Cl)C1C(c2ccccc2)C1(Cl)Cl (stereo not given) | n | n | n | 13µM | n | n
O=S(=O)(NCCc1csc(-c2cccnc2)n1)c1cc(F)ccc1F | n | 14µM | n | u | n | n
SMILES | ASM inhibitor | Abeta yeast res | aSyn yeast inh | TDP43 rescue | Rango release inh | Rango complex inh
CN1/C(=C\C(=O)c2cncc(Br)c2)C(C)(C)c2ccccc21 | n | n | n | 13µM | u | u
O=C(CCCCCn1c(=O)[nH]c2ccccc2c1=O)N1CCN(c2ccc(Cl)cc2)CC1 | x | n | x | n | x | x
C=CCNC(=O)c1ccc(CSc2nc3ccccc3s2)cc1 | n | n | n | 17.8µM | n | n
CCOC(=O)c1ccc2[nH]c3c(c2c1)CCCC3C(=O)OCC (stereo not given) | n | n | n | u | n | n
CCc1ccc(NC(=O)Cn2c(=O)n(Cc3nc(C)no3)c(=O)c3cc4c(cc32)OCO4)cc1 | x | n | x | n | x | x
Cc1c(CCNC(=O)C(C)(C)C)sc2nc(-c3ccc(F)cc3)nn12 | x | n | x | n | x | x
